# Screening results as filed in PubChem BioAssay.
# An excerpt weighted towards active compounds, which were near 2.4% of everything screened.
# SENP6 block = SENP6 protease inhibition; Q9GZR1; Recombinant SENP6 catalytic domain, aminoluciferin luminescence; inhibition, % at 10 µM; 1.8% of 330,000 active; AID 2599;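 active = inhibition above about 50% at the single tested dose, limit read from the data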;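 note: plate controls were DMSO wells with enzyme for no effect and DMSO wells lacking enzyme for full effect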
# Target sequence (Q9GZR1 628-1112 limits assumed): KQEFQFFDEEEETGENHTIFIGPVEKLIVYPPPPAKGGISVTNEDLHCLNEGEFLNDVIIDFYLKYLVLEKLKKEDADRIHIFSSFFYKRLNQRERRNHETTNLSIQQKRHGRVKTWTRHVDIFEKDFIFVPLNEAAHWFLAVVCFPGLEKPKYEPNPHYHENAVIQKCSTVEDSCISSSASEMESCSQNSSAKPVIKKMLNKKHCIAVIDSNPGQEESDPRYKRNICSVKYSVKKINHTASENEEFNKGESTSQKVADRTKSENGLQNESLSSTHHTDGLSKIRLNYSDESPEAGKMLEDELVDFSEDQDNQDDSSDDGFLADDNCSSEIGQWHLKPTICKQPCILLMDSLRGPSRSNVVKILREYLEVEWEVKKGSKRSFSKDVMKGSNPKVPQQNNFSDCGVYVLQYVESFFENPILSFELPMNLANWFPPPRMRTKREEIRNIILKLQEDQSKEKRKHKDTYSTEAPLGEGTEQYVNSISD
# SENP7 inh = SENP7 protease inhibition. 1.5% of 330,000 active. Q9BQF6. recombinant SENP7, Z-RLRGG-aminoluciferin luminescence, 40 min. inhibition, % at 5 µM;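 active = inhibition above about 50% at the single test dose, limit read from the data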;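 note: plate controls were DMSO with enzyme for no effect and no enzyme buffer wells for full effect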
# Platelet DG rel = platelet dense granule release activity; human platelet-rich plasma, SFLLRN dense granule ATP release, luminescence; inhibition, %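 (compounds screened at 7.5 µM in platelet-rich plasma)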; 0.22% of 300,000 active;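 active = mean replicate score, as percent of positive control, at or above 50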
# SENP8 block-1 = SENP8 protease inhibition; Q96LD8; purified SENP8, Z-RLRGG-aminoluciferin cleavage, luminescence; inhibition, % at 10 µM; 1.2% of 330,000 active; in the data active = inhibition above about 50%
# SENP8 block-2 = SENP8 (human) protease inhibition. AID 602440. recombinant SENP8, Nedd8 substrate fluorescence. Q96LD8. inhibition, % at 20 µM. 0.64% of 360,000 active; in the data active = inhibition mostly above about 40%, no sharp cut-off; inactive = mostly below about 27%
# SENP8 confirm = confirmation of human SENP8 protease inhibitors | 40% of 6,200 active | shares compounds with SENP7 inh | Recombinant SENP8, Z-RLRGG-aminoluciferin luminescence, 60 min | AID 488912 | inhibition, % at 12.5 µM;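 active = mean inhibition across replicates above about 50%, limit read from the data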
# SENP6 conf = human SENP6 inhibition, confirmed; shares compounds with SENP7 inh; recombinant SENP6, Z-RLRGG-aminoluciferin luminescence; inhibition, % at 12.5 µM; 58% of 6,200 active; AID 488915
# SENP7 confirm = human SENP7 inhibition, confirmed; shares compounds with SENP7 inh; inhibition, % at 12.5 µM; recombinant SENP7, Z-RLRGG-aminoluciferin luminescence, 40 min; 69% of 6,200 active; AID 488917
# Casp3 select = inhibits human caspase-3 in SENP selectivity test. purified caspase-3, Z-DEVD-aminoluciferin luminescence, 60 min. inhibition, % at 12.5 µM. shares compounds with SENP7 inh. AID 488918. 60% of 6,200 active;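 active = mean inhibition above about 50%, limit read from the data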;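 note: plate controls were enzyme with DMSO for no effect and wells without caspase-3 for full effect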
# Target sequence (P42574 28-227 limits assumed): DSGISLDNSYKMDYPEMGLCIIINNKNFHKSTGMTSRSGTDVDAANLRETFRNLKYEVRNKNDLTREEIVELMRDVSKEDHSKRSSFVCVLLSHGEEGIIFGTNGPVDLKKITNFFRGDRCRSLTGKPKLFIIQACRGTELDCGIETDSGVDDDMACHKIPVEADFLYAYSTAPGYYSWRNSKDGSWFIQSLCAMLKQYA
# SENP luc ctr = interferes with luciferase luminescence in SENP counter-screen; Pre-incubated SENP8/Z-RLRGG-aminoluciferin, luciferase luminescence interference; shares compounds with SENP7 inh; inhibition, % at 12.5 µM; 39% of 6,200 active;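 active = mean inhibition above about 50% when retested at one dose, limit read from the data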;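 note: plate controls were DMSO wells with completed reaction for no effect and substrate without enzyme for full effect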
# Numbers without * were called inactive; i = inactive; · = no result shown.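 Rule for the calls, unless noted: active = mean inhibition above about 50% in the one-dose retest (limit read from the data); inactive = the rest.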
SMILES,SENP6 block,SENP7 inh,Platelet DG rel,SENP8 block-1,SENP8 block-2,SENP8 confirm,SENP6 conf,SENP7 confirm,Casp3 select,SENP luc ctr
CC(C(=O)O)c1ccc(N2Cc3ccccc3C2=O)cc1 (stereo not given),54.2*,41.2,6.6,46.2,-13.4,26.1,22.9,72.5*,77.9*,55.2*
CCCCCCCC(=O)N/N=C/c1ccc([N+](=O)[O-])o1,36.0,-1.3,3.2,3.6,30.6,·,·,·,·,·
O=C(O)c1ccc(Cl)c(NCc2cccs2)c1,-16.5,1.7,6.3,-7.5,-2.5,·,·,·,·,·
COc1ccc(C(=O)NCc2ccc(-c3nc4ccccc4s3)cc2)cc1,-10.8,-1.5,-20.1,-1.6,-20.0,·,·,·,·,·
NC1=CC(=O)C(=O)c2ccccc21,·,·,·,·,11.1,·,·,·,·,·
CCCN1C(=O)/C(=C2/C=Cc3ccccc3N2CC)SC1=S,0.7,1.1,26.1,-5.0,28.3,·,·,·,·,·
CC(=C/c1ccccc1)/C=N/NC(=O)c1ccccn1,69.4*,80.8*,29.6,60.9*,-36.4,72.5*,71.4*,92.1*,85.4*,73.3*
Cc1onc(-c2ccccc2)c1NC(=O)N(CCC#N)Cc1cccs1,-15.2,1.1,-5.7,-2.8,5.6,·,·,·,·,·
Cc1ccc(/C=N/NC(=O)c2ccncc2)cc1,-18.6,-13.6,-20.9,-12.2,25.5,·,·,·,·,·
O=[N+]([O-])c1cccnc1NCCc1ccccc1,94.9*,88.0*,9.1,80.9*,9.7,41.1,69.3*,87.9*,71.8*,17.4
Cc1cc2cc(OCc3ccccc3)ccc2n1C,50.4*,19.1,17.6,-32.4,13.1,-4.0,-6.7,-6.2,-0.3,-0.4
O=C(Nc1ccccn1)c1ccc(S(=O)(=O)N2CCCCC2)cc1,9.8,3.4,-3.5,-9.8,10.0,·,·,·,·,·
Cc1cc(C(=O)COC(=O)c2ccc(F)cc2F)c(C)n1C1CC1,63.6*,43.3,·,49.6,11.8,-1.3,-13.5,33.0,13.9,-3.1
Cc1ccc(OCc2nc(-c3ccccc3)no2)c(C)c1,55.1*,44.6,-1.8,24.6,13.8,32.8,35.5,55.7*,16.9,26.0
COc1cc(/C=C(/C#N)c2nc3ccccc3c(=O)[nH]2)ccc1O,93.7*,86.7*,6.3,83.7*,-16.4,13.3,21.7,23.6,61.8*,10.9
COc1ccc(C(=O)c2c(C(F)(F)F)oc3c2C(=O)c2ccccc2C3=O)cc1OC,58.4*,45.2,-2.3,60.4*,63.4*,9.5,78.8*,31.7,77.5*,1.1
O=C(Nc1ccc2c(c1)OCO2)c1noc2c1CCCC2,87.5*,81.2*,-9.6,78.2*,5.8,85.4*,86.1*,98.5*,90.6*,13.6
O=C(CCS(=O)(=O)c1ccccc1)NCc1ccccc1,3.9,-0.7,-6.8,2.2,7.9,·,·,·,·,·
COCCn1c(N)c(S(=O)(=O)c2cccs2)c2nc3ccccc3nc21,20.3,4.1,5.1,1.7,-325.3,·,·,·,·,·
CS(=O)(=O)Nc1cccc(-c2cnc3ccccc3n2)c1,-24.5,-3.4,3.3,-12.4,-0.2,·,·,·,·,·
COc1ccc(C(=O)c2coc3ccc(OC(C)=O)cc23)cc1,49.5,34.2,11.4,59.5*,19.4,58.0*,55.0*,66.1*,50.4*,25.1
Cc1cc(C(=O)COC(=O)c2ccc(O)cc2)c(C)n1CC1CCCO1 (stereo not given),53.8*,2.3,4.2,26.3,11.6,53.9*,49.0,82.9*,67.3*,41.0
O=C(Nc1ccc(OC(F)(F)F)cc1)Nc1cccc([N+](=O)[O-])c1,56.1*,24.4,0.6,28.2,13.9,7.9,25.6,71.9*,5.6,-0.2
CCOCCCNCC(=O)Nc1ccc(S(=O)(=O)NC(C)CC)cc1 (stereo not given),14.6,4.9,-13.0,-3.2,16.3,·,·,·,·,·
O=C(Nc1ccc(N2CCCC2)cc1)c1cccc(F)c1,94.1*,92.7*,8.1,89.0*,20.0,87.1*,86.4*,96.4*,79.7*,74.6*
SMILES,SENP6 block,SENP7 inh,Platelet DG rel,SENP8 block-1,SENP8 block-2,SENP8 confirm,SENP6 conf,SENP7 confirm,Casp3 select,SENP luc ctr
Cc1ccccc1-c1cc(-c2ccccc2O)on1,91.0*,96.6*,-0.1,81.4*,-0.6,94.9*,96.1*,99.8*,83.7*,92.9*
O=C(Nc1cccnc1)c1noc2c1CCCC2,22.9,15.7,4.1,-10.9,-0.1,·,·,·,·,·
Cc1nc2ccc(-c3nc4cc(N)ccc4o3)cc2[nH]1,46.4,76.8*,21.9,54.3*,-275.8,1.9,77.6*,95.9*,89.5*,57.8*
O=C(O)c1cc(N/N=C/c2ccc(OCc3ccccc3)cc2)ccc1Cl,56.2*,30.5,-1.8,72.2*,-8.0,60.1*,53.9*,74.1*,15.2,69.0*
COc1ccc2c(c1OC)C(=O)N1c3ccccc3SC21 (stereo not given),50.4*,11.6,1.1,28.5,-306.8,40.0,36.7,77.7*,58.2*,28.7
O=C(NCC(c1cccs1)N1CCOCC1)c1cc(S(=O)(=O)N2CCOCC2)ccc1Cl (stereo not given),·,·,·,·,-25.6,·,·,·,·,·
CC(=O)Oc1ccc(C(=O)NCCc2ccccc2)cc1,33.8,36.4,4.0,10.2,0.1,·,·,·,·,·
O=C(Nc1ccc2nsnc2c1)c1cccs1,14.0,2.3,-2.4,-7.5,-361.1,·,·,·,·,·
CC1(C)CC(=O)C(N=Nc2cc(Cl)c(Cl)c(Cl)c2)=C(O)C1,2.7,2.6,-2.6,2.1,39.7,·,·,·,·,·
c1cncc(CN=C2Nc3ccccc3CS2)c1,21.4,4.0,5.0,-4.5,9.4,·,·,·,·,·
COc1cccc(CNC(=S)Nc2ccc3c(c2)c(=O)n(C)n3Cc2ccc(F)cc2)c1,·,·,·,·,-487.7,·,·,·,·,·
O=C(Nc1cc(Cl)cc(Cl)c1)c1cccc(OC(F)F)c1,53.8*,13.6,10.0,-0.6,24.1,41.5,32.7,68.8*,7.9,9.6
CCOc1nc(-c2ccccc2)ccc1-c1noc(-c2cccs2)n1,-12.9,-8.1,6.5,-13.5,-101.0,·,·,·,·,·
CN(C)S(=O)(=O)Oc1cccc(C(=O)Nc2ccc(Cl)c(Cl)c2)c1,63.8*,38.3,-1.9,54.5*,5.1,10.6,67.3*,86.2*,15.0,10.4
CC(C)c1ccc(OCc2nc(-c3ccccn3)no2)c(Br)c1,85.3*,68.5*,2.8,67.0*,28.7,74.0*,82.2*,93.4*,63.1*,70.4*
O=C(O)c1c2c(nc3ccccc13)/C(=C/c1ccc(O)cc1)CC2,77.0*,70.6*,-8.3,75.5*,-397.8,90.8*,88.5*,98.4*,93.4*,63.4*
